Source: PubChem
GIRK2 act = activators of NPY4-receptor-primed GIRK2 channels, summary, cell-based, HEK293, thallium flux | G protein-activated inward rectifier potassium channel 2 (Homo sapiens), P48051 | 34,000 tested, under 10 active | AID 1259324, 2017 | HEK293 GIRK2/NPY4 cells, thallium flux fluorescence | activation (% efficacy), % for hits at 37.5 µM;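 active means primary screen hit, no activity in plain HEK293 cells, and in GIRK2-only cells above 5% efficacy rising with concentration; inactive means the rest, including fluorescent compounds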;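 further: efficacy is normalized control-subtracted fluorescence 15 s after thallium addition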
Target sequence (P48051 whole entry, looked up): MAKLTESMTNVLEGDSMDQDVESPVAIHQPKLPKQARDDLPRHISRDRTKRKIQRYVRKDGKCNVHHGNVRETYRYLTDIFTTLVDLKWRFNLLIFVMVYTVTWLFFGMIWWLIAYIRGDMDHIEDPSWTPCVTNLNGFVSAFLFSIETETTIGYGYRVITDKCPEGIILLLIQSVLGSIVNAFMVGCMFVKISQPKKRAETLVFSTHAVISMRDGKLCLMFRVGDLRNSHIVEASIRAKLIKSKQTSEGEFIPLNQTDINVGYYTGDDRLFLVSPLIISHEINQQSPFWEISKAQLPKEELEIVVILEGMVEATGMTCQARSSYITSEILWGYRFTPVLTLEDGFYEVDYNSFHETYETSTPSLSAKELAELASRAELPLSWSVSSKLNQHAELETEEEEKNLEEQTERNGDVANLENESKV
AMPAR-TARP mod = modulators of GluA2-stargazin AMPA receptor complexes, primary screen, cell-based, membrane potential dye | Voltage-dependent calcium channel gamma-2 subunit (Mus musculus) + Glutamate receptor 2 … | HEK293 GluA2+stargazin, membrane potential dye (FDSS), glutamate EC50; hits were called plate by plate, in both directions | calls only at 30 µM | actives 3.5% (n = 40,000);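 active means any of four per-well response measures lying three or more SD from its plate-wide compound average, in either direction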
Starred values were filed as active, the others as inactive; i = inactive; / = no result given; + = active, no number; ! = not confirmed by another sample. The entries come from a sample that favours hits as a whole.

SMILES	GIRK2 act	AMPAR-TARP mod
O=C1CCS(=O)(=O)N1c1ccc(S(=O)(=O)NCCc2cccs2)cc1	i	+
COc1ccc(Br)c(C(=O)Nc2cccc(-c3cnc4n3CCC4)c2)c1	i	i
CCC(=O)Nc1ccc(SCC(=O)Nc2ccc(OC)c(OC)c2)nn1	i	/
Cc1ccc(Cl)cc1-n1ncc2c1ncn1c(-c3cccnc3)nnc21	i	i
CC(=O)Nc1ccc(S(=O)(=O)N2CCN(c3c(C)cccc3C)CC2)cc1	/	i
O=C(Nc1cccc(Cl)c1)c1csc(NS(=O)(=O)c2cccs2)n1	i	i
O=c1oc(-c2cccnc2)nc2ccc(Br)cc12	i	i
O=C(NCC1(O)CCc2ccccc21)c1nc2ccccc2s1 (stereo not given)	i	/
CCOc1ccc2ccccc2c1C(=O)NCC(C)(O)c1ccccc1 (stereo not given)	i	/
O=S(=O)(c1ccc(Oc2ccccc2Cl)cc1)N1CCCC1	/	+
Cc1cc(C)c2c(n1)nn1c(N3CCCCC3)cc(C)nc21	i	+
CC(c1ccccc1)n1c(N2CCCCC2)nc2c1c(=O)n(C)c(=O)n2C (stereo not given)	i	+
CC1=NN(c2ccccc2)C(=O)C1C(=O)c1cccc(F)c1 (stereo not given)	i	+
Cc1cc(N2CCN(C)CC2)nc(SCC2COc3ccccc3O2)n1 (stereo not given)	/	+
O=C(/C=C/c1cccc([N+](=O)[O-])c1)N(CCN1CCOCC1)c1nc2ccc(F)cc2s1	/	+
COc1ccc(NC(=O)C2CCCCN2S(C)(=O)=O)c2ccccc12 (stereo not given)	i	i
CCCCCn1c(C)c(C)n2c3c(=O)n(C)c(=O)n(C)c3nc12	i	i
CCc1ccc(-c2cc3c(=O)n(Cc4nc(-c5ccc(OC)cc5OC)no4)ccn3n2)cc1	i	i
COc1ccc(C(=O)NCC(c2cccn2C)N(C)C)cc1OC (stereo not given)	i	i
COc1ccc(S(=O)(=O)N2CCN=C2SCc2ccccc2F)cc1	/	+
Cc1ccc(S(=O)(=O)N2CCCc3cc(NC(=O)c4ccccc4)ccc32)cc1	/	i
Cc1ccccc1NC(=O)CN1CCC(c2nnc(-c3ccc(F)cc3)o2)CC1	i	i
COc1cc(C2NC(=O)NC(O)(C(F)(F)F)C2C(C)=O)ccc1OCc1ccc(Cl)cc1 (stereo not given)	/	i
Cn1c(=O)c2cc(C(=O)Nc3ccc(Oc4ccccc4)cc3)sc2n(C)c1=O	i	i
O=C(CSc1ncnc2[nH]ncc12)c1ccc(-c2ccccc2)cc1	/	i
SMILES	GIRK2 act	AMPAR-TARP mod
O=C(Nc1cccc(-c2cnc3n2CCC3)c1)c1ccc2nc[nH]c2c1	i	+
Cc1cc(NC(=O)C(c2ccccc2)c2ccccc2)n(C(C)C)n1	i	/
Cc1ccsc1C(O)CNC(=O)CSCc1ccccc1 (stereo not given)	i	i
CC(C)n1ccc(C(=O)N(Cc2ccccn2)c2nc3c(Cl)cccc3s2)n1	i	+
O=C(NCC1CCN(C(=O)c2ccccc2F)CC1)C1c2ccccc2Oc2ccccc21	i	i
COc1cccc(Cn2nc3ccc(S(=O)(=O)N4CCCCCC4)cn3c2=O)c1	i	i
CCCCNC(=O)C(=O)Nc1c2c(nn1-c1ccc(C)cc1)CS(=O)(=O)C2	i	i
Cc1cc(C)c(S(=O)(=O)Nc2ccc(F)cc2)c(C)c1N(C)S(C)(=O)=O	i	i
Cc1cc(C)c2c(n1)sc1c(N3CCN(CCO)CC3)ncnc12	i	+
Cc1cc(C)c(S(=O)(=O)N2CCN(c3ccc(Nc4ccncc4)nn3)CC2)cc1C	i	i
CN1CCN(c2ccc(NC(=O)c3cccc4c(Cl)cccc34)cc2)CC1	/	i
COc1cccc(-c2cc(CC(=O)NCCc3ccccc3)no2)c1	i	i
Cn1c(=O)c2cc(C(=O)N3CCCC3)sc2n(C)c1=O	i	+
CCCNC(=O)CSc1ccnc2c1c(=O)n(C)c(=O)n2C	i	i
Cc1ccc(NC(=O)C(=O)NCC2CCN(Cc3ccsc3)CC2)cc1N1CCCC1=O	i	i
CC(C)n1nccc1-c1nnc(NC(=O)CC(c2ccccc2)c2ccccc2)o1	i	i
Cn1nc(-c2ccccc2)cc1C(=O)Nc1cccc(-c2cnc3n2CCC3)c1	i	+
Cc1cc(C(=O)N2CCN(Cc3nnnn3-c3ccc(F)c(F)c3)CC2)no1	i	i
Cc1cc(C)c(C(=O)NCCc2ccccc2)c(C)c1	i	+!
COc1ccc(-c2ccc(C)c(NC(=O)c3ccccc3OC)c2)nn1	i	+
Cc1nn(C(C)(C)C)c(OC(=O)c2cccc(C(F)(F)F)c2)c1S(=O)(=O)c1ccccc1	/	i
COc1c2occc2c(OC)c2c(=O)cc(C(F)(F)C(F)F)oc12	/	i
CSc1cccc2sc(NC(=O)C3CCCCC3)nc12	i	i
CCn1c(=O)c2c(nc3n(-c4ccc(OC)cc4)c(C)c(C)n23)n(C)c1=O	/	i
C=CCN1CC(c2nc3ccccc3n2CC(O)COc2c(C)cccc2C)CC1=O (stereo not given)	i	+
SMILES	GIRK2 act	AMPAR-TARP mod
COc1ccc(-c2noc(-c3c(C)cc(C)n(CC(=O)Nc4ccc(OC)c(Cl)c4)c3=O)n2)cc1	i	+
COC(=O)c1sccc1S(=O)(=O)N(CC(=O)Nc1cccc(OC)c1)c1ccc(Cl)cc1	i	+
Cn1nc(C(=O)NCCn2nc(-n3cccn3)ccc2=O)ccc1=O	i	/
CC1=NN(c2ccccc2)C(=O)C1C(=O)c1ccc(S(=O)(=O)N(C)C)cc1 (stereo not given)	i	i
Cc1ccc(-n2nc3c(c2-n2cccc2)CN(C(=O)c2ccc(F)c(F)c2)C3)cc1	i	i
CCOC(=O)c1ccccc1NC(=O)CSc1c(COC)cnc2c1c(=O)n(C)c(=O)n2C	/	i
CCOc1ccc2ccccc2c1C(=O)NCc1ccsc1	i	+
CCc1ccc(OCCOCC(O)CN2CCN(c3ccccc3F)CC2)cc1 (stereo not given)	/	i
CC(C)(C)c1ccc(OCCCC(=O)N2CCOCC2)cc1	i	i
COc1ccc(S(=O)(=O)NCc2ccccc2)cc1N(C)S(C)(=O)=O	/	i
COC(=O)c1ccc(C(=O)NCC(C)(O)CCSC)cc1 (stereo not given)	i	i
COc1ccccc1N1CCN(S(=O)(=O)c2ccc(F)c(C(=O)Nc3ccc(Cl)cc3)c2)CC1	/	+
CCOc1ccc2ccccc2c1C(=O)NC1CCCC(O)C1 (stereo not given)	i	+
Cc1c(NC(=O)CCN2C(=O)c3ccccc3S2(=O)=O)c(=O)n(-c2ccccc2)n1C	i	i
O=C(CCSc1ccccc1)NCCC(O)c1cccs1 (stereo not given)	i	i
Cc1nnc2ccc(N3CCN(S(=O)(=O)c4ccccc4Cl)CC3)nn12	i	+
COc1ccc2c(=O)c(-c3ccccc3OC)coc2c1	i	+
